# From PubChem
# Hits are enriched below; roughly 19% of the tested compounds scored in any of these assays.
# Cycloheximide cs = counter-screen for Shiga toxin inhibitors: cycloheximide protein synthesis inhibition; cell reporter, cycloheximide protein synthesis inhibition counterscreen; max response, %; 300,000 tested, 12% active; AID 2314; in the data active means max response mostly above about 13%, no sharp cut-off; inactive means mostly below about 14%; further: read at 38.3 µM for the half of the compounds with a filed dose
# SARS PLP yeast = SARS-CoV PLP inhibition in yeast. S. cerevisiae expressing SARS-CoV PLpro, growth rescue. Potency, µM (titrated, usually from 32.9 µM), hits mostly activators. AID 485353. 330,000 tested, 0.19% active; calls by dose curve; further: nearly all actives have a fitted effect of over 55% in size
# Pf growth 96h = inhibits malaria parasite growth, 96 h; P. falciparum luciferase reporter growth, 96 h; Potency, µM (doses to about 28.7 µM), hits mostly inhibitors; 320,000 tested, 6.9% active
#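 Cell-based qHTS: luciferase-tagged P. falciparum in erythrocytes (2% hematocrit, 0.05% parasitemia final) incubated with compounds for 96 hours, 37 C, 5% CO2; luciferase detection reagent then added and luminescence measured.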
# Pf growth 48h = inhibits P. falciparum growth in the first generation, 48 h; Potency, µM (top dose mostly 28.7 µM), usual class: inhibitors; 310,000 tested, 5.9% active; AID 504832; P. falciparum luciferase growth in erythrocytes, 48 h
#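 Luciferase-expressing P. falciparum in infected erythrocytes (2% hematocrit, 0.1% parasitemia final) in RPMI 1640/0.5% Albumax were exposed to compound for 48 hours at 37 C, 5% CO2; growth read as luminescence.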
# Shiga toxin inh = inhibitors of Shiga toxin in Vero cells | Vero cells, Shiga toxin protein synthesis inhibition reporter | inhibition, % at 38.7 µM | 290,000 tested, 9.2% active | AID 2315; in the data active means inhibition mostly above about 28%, no sharp cut-off; inactive means mostly below about 43%
# AMA1 RON2 block = disrupts binding of P. falciparum AMA1 to RON2; 360,000 tested, 0.2% active; Potency, µM (top dose mostly 58.2 µM), actives largely listed as inhibitors; AlphaScreen AMA1-biotinylated RON2 peptide binding; further: nearly all actives have a fitted effect of over 45% in size
#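 AMA1 (3D7) with his tag at 25 nM final met compounds first, then biotinylated RON2 peptide at 25 nM; detection used donor plus acceptor beads, 10 µg/mL apiece, read by AlphaScreen after 30 min at room temperature.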
# Numbers stand for hits; – = inactive; ? = inconclusive; · = not tested or not shown; [ ] = remark or other dose. Unless noted, the call rests on the fitted dose curve; in most records, active means well fitted curve in the direction sought with a large enough effect; inconclusive means small, poorly fitted or top-dose-only effect, or another doubt; inactive means no such curve, though single readings can be large; an effect the other way counts as inactive or inconclusive.
SMILES,Cycloheximide cs,SARS PLP yeast,Pf growth 96h,Pf growth 48h,Shiga toxin inh,AMA1 RON2 block
Cc1c(CCO)c(=O)[nH]n1S(=O)(=O)c1ccccc1,–,–,–,3.3µM,–,–
CC(OC(=O)Cc1coc2ccc3ccccc3c12)C(=O)NC(N)=O (stereo not drawn),–,–,–,–,–,–
COc1ccc(C(=O)CCc2ccc(OC)c(OC)c2)cc1,·,·,·,·,·,–
COc1ccc(-c2csc(NC(=O)c3ccc(S(C)(=O)=O)cc3)n2)cc1,33,–,–,–,72,–
Cc1ccc(S(=O)(=O)NCc2ccccn2)cc1C,–,–,?,–,–,–
Cc1ccc(CC(=O)Nc2cc([N+](=O)[O-])ccc2F)cc1,–,–,–,–,–,–
CCOC(=O)c1ccc(NC(=O)CN2C(=O)C(C)SC(C)C2=O)cc1 (stereo not drawn),–,–,–,–,–,–
CCOC(=O)c1c(-c2ccc(OC)cc2)csc1NC(=O)COc1ccc2c(C)cc(=O)oc2c1,–,–,–,–,–,–
O=C1C(c2ccc(F)cc2)N(CC2COc3ccccc3O2)C(=O)CN1C1CCCCC1 (stereo not drawn),–,–,?,2.33µM,–,–
O=C(CCS(=O)(=O)Cc1ccccc1)NCC1CCCO1 (stereo not drawn),–,–,·,–,–,–
Cc1ccc(S(=O)(=O)c2ccc(Cl)cc2)cc1S(N)(=O)=O,–,–,?,–,–,–
COc1ccc(CNc2ncccc2[N+](=O)[O-])cc1,26,–,–,–,52,–
COCCNC(=O)/C(C#N)=C/c1ccc(C)o1,–,–,–,–,–,–
O=C(NN/C(=N/S(=O)(=O)c1ccc(Cl)cc1)c1ccccc1)c1ccc(O)cc1,67,–,–,–,56,–
CCN(Cc1nc2ccccc2c(=O)[nH]1)C(=O)COc1ccccc1-c1ccccc1,·,–[6.58 µM],9.3µM,13µM,·,–
O=C(Nc1ccc(C(=O)O)cc1)/C(=C\c1cccc([N+](=O)[O-])c1)NC(=O)c1ccc(Br)o1,–,–,?,–,–,–
Cc1ccc(/C=N/Nc2ccc(C(=O)O)cc2)s1,–,–,–,–,–,–
C=CCNC(=S)NNC(=O)c1ccc2c(c1)OCO2,–,–,–,–,–,–
C/C(=N\N(Cc1ccccc1)c1ccccc1)c1cccnc1,–,–,13µM,8.3µM,–,–
Cc1ccc(Nc2nnns2)cc1C,–,–,?,–,–,–
C=C(C)CSc1nnc(CCCCCNC(=O)OC(C)(C)C)o1,–,–,–,–,–,–
O=C(NC1CC1)c1ccc(-n2cccc2)cc1,62,–,–,–,–,–
CCOc1ccc(NC(=O)C2(c3ccc(OC)c(OC)c3)CCCC2)cc1,–,–,1.7µM,?,–,–
CC(C)N1C/C(=C/c2cccnc2)C(=O)/C(=C/c2cccnc2)C1,21,–,–,13µM,–,–
CC(=O)OC1CC(OC2C(O)CC(OC3C(O)CC(OC4CCC5(C)C(CCC6C5CC(O)C5(C)C(C7=CC(=O)OC7)CCC65O)C4)OC3C)OC2C)OC(C)C1OC1OC(CO)C(O)C(O)C1O (stereo not drawn),–,·,·,·,–,–
SMILES,Cycloheximide cs,SARS PLP yeast,Pf growth 96h,Pf growth 48h,Shiga toxin inh,AMA1 RON2 block
COc1cc(NC(=O)c2ccc(C)cc2)c(OC)cc1NC(=O)CN1CCOCC1,–,–,–,–,–,–
COc1ccc(C2CC(c3cccs3)=Nc3ccccc3S2)cc1 (stereo not drawn),61,–,?,–,83,–
O=C(c1cccs1)n1nc(-c2ccc(Cl)cc2)nc1NCc1ccco1,–,–,–,–,–,–
O=C(Nc1nc2c(F)cccc2s1)c1ccc([N+](=O)[O-])o1,11,–,?,?,–,–
CC1CN(C(=O)/C=C/c2ccccc2[N+](=O)[O-])CC(C)O1 (stereo not drawn),–,–,?,–,–,–
COCCNC(=O)/C(C#N)=C/c1c(F)cccc1Cl,–,–,–,–,–,–
CCN1CCN(C(=O)COc2ccc3c(c2)C(=O)CC2(CCN(C(C)=O)CC2)O3)CC1,–,–,8.28µM,·,–,–
O=[N+]([O-])c1ccccc1OCCOc1ccccc1[N+](=O)[O-],18,–,–,–,50,–
CS(=O)(=O)c1ccc2nc(NC(=O)c3ccccc3Cl)sc2c1,15,–,?,–,59,?
Cc1nc(=O)c(-c2ccccc2)c(C)n1-c1ccccc1Cl,·,·,·,·,·,–
Cc1ccsc1/C=C(\C#N)C(=O)NCc1ccco1,–,–,–,–,–,–
CCOC(=O)C1CCCN(C(=O)CCn2nc(-c3ccccc3)ccc2=O)C1 (stereo not drawn),–,–,–,–,–,–
COCCn1c(SCC(=O)NC(=O)Cc2ccccc2)nc2ccccc2c1=O,·,–,–,–,·,–
O=C(O)Cc1c[nH]c2ccccc12,·,·,·,·,·,–
Cc1nc2scc(-c3cccs3)c2c(=O)o1,–,–,–,–,–,–
Cn1c(NCc2ccccc2)nc2c1c(=O)n(Cc1ccc(Br)cc1)c(=O)n2C,–,–,–,?,–,–
CC1(C)CC(=O)c2c(O)c(-c3ccccc3)c(=O)n(-c3ccccc3)c2C1,–,–,?,–,–,–
COc1cccc(NC(=O)C2CC2)c1,·,–,–,–,·,–
COc1cc(OC)cc(C(=O)N[C@H](C(=O)NC2=NCCS2)C(C)C)c1,·,–,·,·,·,–[11.6 µM]
CN(C)S(=O)(=O)c1cccc(C(=O)OCC(=O)Nc2sccc2C#N)c1,56.3,–,·,–,74.5,–
N#Cc1ccc(Sc2ccccn2)c([N+](=O)[O-])c1,–,–,–,–,–,–
O=C(O)c1cccc(/C=C2/C[C@@H]3[C@@H](/C=C/[C@@H](O)C4CCCCC4)[C@H](O)C[C@@H]3O2)c1,–,·,·,·,–,·
CC1=C(C(=O)Nc2ccccn2)C(c2ccc(Cl)cc2Cl)NC(=S)N1 (stereo not drawn),34.7,–,–,?,111.3,–
Cn1c(NCCCN2CCOCC2)nc2c1c(=O)n(Cc1ccc(Cl)c(Cl)c1)c(=O)n2C,–,–,·,13µM,–,–
N#CC(C(=O)Nc1ccc(Cl)c(Cl)c1)=C1Nc2ccccc2N1,–,–,2.6µM,–,–,–
Nc1nnc(CC(=O)N/N=C\c2cc([N+](=O)[O-])ccc2O)s1,–,–,10µM,–,–,–
Cc1ccc(C2CC(c3cccs3)=NN2C(=O)CSc2nc(=O)n3ccc(C)cc3n2)cc1 (stereo not drawn),·,–,?,8.3µM,·,·
COc1ccccc1NC(=O)N(C)C[C@@H]1OCc2cnnn2CCCC(=O)N([C@H](C)CO)C[C@@H]1C,·,·,·,·,·,–
